High-throughput results deposited in PubChem by National Center for Advancing Translational Sciences (NCATS).
An excerpt weighted towards active compounds, which were near 5.3% of everything screened.
VACV mCherry inh = qHTS for Stage-Specific Inhibitors of Vaccinia Orthopoxvirus: mCherry Reporter Primary qHTS | Vaccinia virus mCherry reporter infection, fluorescence | actives 0.63% (n = 310,000) | Potency, µM (highest dose often 36.5 µM), hits mostly inhibitors; calls by dose curve; tested in A549 cells; note: nearly all actives have a fitted effect of over 35% in size
FMDV antiviral = High Throughput Screening for Foot and Mouth Disease Virus Antivirals. FMDV antiviral cell-based qHTS. Potency, µM (highest dose often 57.9 µM), hits mostly inhibitors. actives 1.2% (n = 410,000); calls by dose curve; tested in HEK293T cells; note: read-out not given here; nearly all actives have a fitted effect of over 45% in size
VACV Venus inh = qHTS for Stage-Specific Inhibitors of Vaccinia Orthopoxvirus: Venus Reporter Primary qHTS; Vaccinia virus Venus reporter expression, fluorescence; Potency, µM (titrated, usually from 36.5 µM), most hits filed as inhibitors; actives 0.46% (n = 330,000); calls by dose curve; tested in A549 cells; note: nearly all actives have a fitted effect of over 30% in size
Marburg entry inh = qHTS for inhibitors of binding or entry into cells for Marburg Virus. Marburg virus pseudotyped entry inhibition, cell reporter. Potency, µM (series often up to 37.8 µM), actives largely listed as inhibitors. actives 1.8% (n = 300,000). AID 540276, 2011; calls by dose curve; tested in HEK293 cells
HCV inhibitor = qHTS Assay for Inhibitors of Hepatitis C Virus (HCV); Huh7.5.1 HCVcc-Cre infection, luciferase reporter, 44 h; Potency, µM (series often up to 41.8 µM), hits mostly inhibitors; actives 3.4% (n = 340,000); AID 651820, 2012; active = well fitted inhibition curve with a large enough effect; inconclusive = small, poorly fitted or top-dose-only effect, or another doubt; inactive = no such curve, though single readings can be large or run the other way
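Antiviral activity was scored by luciferase reporter output from cells infected with HCVcc-Cre (~0.5 moi) in presence of compound, 44 h infection period, cells seeded 1,000/well 4 h prior.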
LASV entry inh = qHTS for Inhibitors of binding or entry into cells for Lassa Virus; Lassa virus pseudotype entry inhibition, cell reporter; Potency, µM (series often up to 37.9 µM), usual class: inhibitors; actives 1.2% (n = 300,000); AID 540256, 2011; calls by dose curve; tested in HEK293 cells; note: nearly all actives have a fitted effect of over 50% in size
A number is an active result; i = inactive; ? = inconclusive; nt = no result shown; [ ] = remark or other dose.

SMILES | VACV mCherry inh | FMDV antiviral | VACV Venus inh | Marburg entry inh | HCV inhibitor | LASV entry inh
CCN1C(=O)[C@@H]2[C@H]3[C@H](O)[C@H](O)CC(=NOC[C@@H](O)COCc4ccco4)[C@@H]3CC[C@H]2C1=O | nt | nt | nt | i | nt | nt
Cc1cnc2ccc(I)cc2c1/C=C/c1ccc(N(C)C)cc1 | i | nt | i | nt | nt | nt
CCN1CCCC1CNC(=O)c1cnn(-c2nccc(-c3ccccc3F)n2)c1C (configuration not stated) | i | i | i | nt | nt | nt
Cc1cc(-c2ccc(S(=O)(=O)N(C)c3ccc(C)c(C)c3)s2)on1 | nt | ? | nt | nt | 11.2µM | nt
COc1ccccc1C1CCN(Cc2ccccc2)CC1 | i | i | i | ? | i | i
c1ccc2oc(-c3csc(N4CCOCC4)n3)cc2c1 | i | i | i | 7.9µM | ? | ?
COc1ccc(-c2cc(C(=O)N(C)CC(=O)Nc3ccccc3Br)c3ccccc3n2)cc1OC | i | i | i | ? | 20µM | ?
COC(CNC(=O)C(=O)Nc1ccc2c(c1)N(S(=O)(=O)c1cccs1)CCC2)OC | i | i | ? | i | ? | i
COc1ccc(-c2sc3ccc(OC)cc3c2C#Cc2cncn2C)cc1 | ? | i | ? | nt | 2.8µM | nt
COc1ccc(CCn2c(C)cc(C(=O)CSc3nnc(N)s3)c2C)cc1 | i | 28µM | i | ? | i | ?
COc1cc(OC)c(OC)cc1/C=C/c1nccc2ccccc12 | i | nt | i | nt | nt | nt
CC(C)n1ncc2c(C(=O)Nc3cccc(C#N)c3)cc(C3CC3)nc21 | nt | ? | nt | nt | 11.2µM | nt
CCN(CC)CCn1c(=O)n(-c2ccc(Cl)cc2)c(=O)c2c3c(sc21)CN(C)CC3 | nt | i | nt | nt | 4µM | nt
O=C(OCn1ncc(Cl)c(Cl)c1=O)c1ccc(C(F)(F)F)cc1 | nt | ? | nt | ? | 10µM | ?
O=C(NCCCN1CCCCCC1)c1ccc2c(Cl)c3c(nc2c1)CCCC3 | i | i | ? | ? | 0.63µM | ?
C=CCc1cc(Cl)ccc1OCCCNC(C)C | i | i | i | ? | ? | ?
O=c1c(-c2ccc(F)cc2)nc2cnc(Oc3ccccc3)nc2n1C1CC1 | nt | i | nt | nt | nt | nt
Cc1cc(C(=O)Nc2cccc(C(=O)O)c2)c(C)o1 | nt | i | nt | i | i | i
COc1ccc(-c2nn(-c3ccccc3)cc2C(=O)OCC(=O)c2ccc(C)c([N+](=O)[O-])c2)cc1 | i | ? | i | i | 7.1µM | i
O=C1N=C(N2CCOCC2)S/C1=C/c1ccc(-c2ccc(F)cc2)o1 | i | i | i | 2.51µM | ? | ?
COc1cccc(OC)c1OCCOc1ccc(C(=O)c2ccccc2)cc1 | i | 32µM | i | ? | ? | ?
COc1cccc(-c2nc(C(=O)NCC3CCCO3)cc3c2[nH]c2ccccc23)c1 (configuration not stated) | ? | ? | i | nt | 11µM | nt
CCc1ccc(N2CCn3c2nc2c3c(=O)n(Cc3cccc(C)c3)c(=O)n2C)cc1 | i | i | i | nt | nt | i
Cc1ccc2[nH]c(=O)c3cc(C(=O)NCCCN4CCC(C)CC4)sc3c2c1 | i | i | i | ? | nt | nt
COc1ccc(-c2nc3c(c(=O)n(C)c(=O)n3C)n2CC2CC(c3ccccc3)=NO2)cc1OC (configuration not stated) | nt | i | ? | ? | 5.62µM | i
SMILES | VACV mCherry inh | FMDV antiviral | VACV Venus inh | Marburg entry inh | HCV inhibitor | LASV entry inh
COc1ccc(C(=O)ON=C(C)c2nccs2)cc1 | i | i | i | nt | nt | nt
COc1ccc(NC2=CC(=O)CC(c3ccc(C)cc3)C2)c(OC)c1 (configuration not stated) | i | i | i | i | ? | i
CC(N)Cc1c[nH]c2ccc(OCc3cccs3)cc12 (configuration not stated) | i | i | i | 21µM | ? | i
COc1cc(CN2C[C@@H](CO)O[C@@H](n3cnc4c(NCC(C)C)ncnc43)C2)cc(OC)c1OC | i | i | i | nt | nt | nt
O=C1c2ccccc2C(=O)N1CSc1nnc2c3ccccc3n(CCc3ccccc3)c2n1 | nt | ? | ? | i | i | i
O=c1c(O)c(-c2ccccc2)oc2cc(O)cc(O)c12 | i | i | i | nt | i | nt
Cc1cc(C(=O)CSc2nc(N)cc(=O)[nH]2)c(C)n1CCc1ccc(F)cc1 | i[1.46 µM] | 16µM | ? | ? | ? | i
COc1ccc(C(=O)NCc2ccccc2CN2CCCC2)cc1S(=O)(=O)N1CCOCC1 | i | i | i | i | i | i
O=C(COC(=O)c1ccccc1C(=O)c1ccc(Cl)c([N+](=O)[O-])c1)NC1CCCCCC1 | nt | ? | nt | 4.1µM | 13µM | 18µM
O=C(Nc1ccccc1-c1nc2ccccc2[nH]1)c1ccc(N2C(=O)CCC2=O)cc1 | i | ? | i | ? | 10µM | i
O=C(CCCCCNC(=O)c1ccccc1Cl)N/N=C/c1ccco1 | i | i | i | i | i | i
Cc1cccc(NC(=O)c2sc(-n3nc(C)c(CCC(C)C)c3C)nc2C)c1 | i | i | i | i | nt | i
COc1ccc2oc(=O)c(-c3nc(-c4cc(OC)c(OC)c(OC)c4)no3)cc2c1 | i | i | i | nt | nt | i
c1ccc(CCn2c3ccccc3c3nnc(SCc4ccc5nonc5c4)nc32)cc1 | i | ? | i | 3.26µM | ? | 5.8µM
O[C@]1(c2ccc(F)cc2)CCNC1 | nt | nt | nt | i | nt | nt
COc1ccc(-c2csc(NC(=O)c3ccc(N4C(=O)CCC4=O)cc3)n2)cc1 | nt | ? | nt | i | i | i
Cc1ccc(NC(=O)CSc2nnc(CCNC(=O)OC(C)(C)C)o2)c(C)c1 | nt | i | nt | i | i | i
CCOC(=O)CSc1nc(N)c(C#N)c(-c2ccc(OCC)cc2)c1C#N | i | i | i | i | ? | i
CC(=O)CCc1oc2ccc(C)cc2c1-c1ccccc1 | i | i | i | i | i | 4µM
Cc1cc(NCc2ccccn2)n2nc(C)c(-c3ccccc3)c2n1 | 5.6µM | i | ? | 10µM | 1.6µM | ?
CC[n+]1c(/C=C/Nc2ccccc2)sc2ccccc21 | i | i | i | ? | i | i
O=C(Nc1cccc(-c2cn3ccccc3n2)c1)c1cnccn1 | i | i | i | ? | i | i
COc1cccc(-n2sc3c(c2=S)-c2cc(OC)ccc2NC3(C)C)c1 | ? | i | ? | ? | 10µM | ?
